# From the supplement of paper PMC6992640
# ± gives the standard deviation of the averaged measurements.
# Tested on: WHIM2 (cells of a triple-negative basal-like breast cancer xenograft)
# Test: cell viability (% of vehicle); higher = less cytotoxic
# Conditions: 10 µM; 72 h
# 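Also: PDX cells carrying CMV promoter-driven luciferase, viability read as total photon flux per second by IVIS imaging following D-luciferin, vehicle control 0.1% DMSO.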
row,Structure (SMILES),cell viability
1,"Cc1cc(Nc2cc(N3CCN(C)CC3)nc(Sc3ccc(NC(=O)C4CC4)cc3)n2)n[nH]1 [VX-680 (MK-0457,Tozasertib)]",67.6 ± 2.1
2,O=C([O-])P(=O)([O-])[O-].[Na+].[Na+].[Na+] [Foscarnet Sodium],103 ± 11
3,Cc1onc(-c2ccccc2Cl)c1C(=O)NC1C(=O)N2C1SC(C)(C)C2C(=O)[O-].O.[Na+] (centres undefined) [Cloxacillin Sodium],132 ± 37
4,CNCc1ccc(-c2[nH]c3cc(F)cc4c3c2CCNC4=O)cc1.O=P(O)(O)O,173 ± 26
5,CN1CCC(OC(c2ccccc2)c2ccccc2)CC1.Cl [Diphenylpyraline HCl],84.7 ± 21
6,COc1cc(OC)c(C(=O)CCCN2CCCC2)c(OC)c1.Cl [Buflomedil HCl],117 ± 28
7,CC(C)(O)c1ccccc1CCC(SCC1(CC(=O)[O-])CC1)c1cccc(C=Cc2ccc3ccc(Cl)cc3n2)c1.[Na+] (centres undefined) [Montelukast Sodium],50.8 ± 12
8,CC(=O)Oc1ccccc1C(=O)O [Aspirin (Acetylsalicylic acid)],101 ± 16
9,CCN(CCCc1ccccc1)CCCc1ccccc1.O=C(O)CC(O)(CC(=O)O)C(=O)O [Alverine Citrate],88.6 ± 4
10,CC#CCn1c(N2CCCC(N)C2)nc2c1c(=O)n(Cc1nc(C)c3ccccc3n1)c(=O)n2C (centres undefined) [Linagliptin (BI-1356)],111 ± 1.3
11,Cc1cc2c(s1)=Nc1ccccc1NC=2N1CCN(C)CC1 [Olanzapine],90.9 ± 8.5
12,CC1(O)CC(c2nc(-c3ccc4ccc(-c5ccccc5)nc4c3)c3c(N)nccn23)C1 (centres undefined) [Linsitinib],102 ± 11
13,Cc1cn(C2CC(O)C(CO)O2)c(=O)[nH]c1=O (centres undefined) [Telbivudine],94.1 ± 16
14,Nc1ncnc2c1ncn2C1OC(CO)C(O)C1O (centres undefined) [Adenosine],121 ± 34
15,CC(=O)[C@@]1(O)CC[C@H]2[C@@H]3CCC4=CC(=O)CCC4=C3[C@@H](c3ccc(N(C)C)cc3)C[C@@]21C [Ulipristal],87.8 ± 10
16,Cc1c(OCC(F)(F)F)ccnc1CS(=O)c1nc2ccccc2[nH]1 (centres undefined) [Dexlansoprazole],173 ± 16
17,c1cc(CN2CCCNCCNCCCNCC2)ccc1CN1CCCNCCNCCCNCC1 [Plerixafor (AMD3100)],73 ± 11
18,COS(=O)(=O)[O-].C[N+]1(C)CCC(=C(c2ccccc2)c2ccccc2)CC1 [Diphemanil Methylsulfate],96.7 ± 19
19,CC(O)C1C(=O)N2C(C(=O)OCOC(=O)C(C)(C)C)=C(SC3CN(C4=NCCS4)C3)C(C)C12 (centres undefined) [Tebipenempivoxil],112 ± 53
20,CS(=O)(=O)N1CCN(Cc2cc3nc(-c4cccc5[nH]ncc45)nc(N4CCOCC4)c3s2)CC1,63.7 ± 3.2
21,O=C(NC(CO)C(O)c1ccc([N+](=O)[O-])cc1)C(Cl)Cl (centres undefined) [Chloramphenicol],106 ± 27
22,Cc1ccc(Nc2nccc(N(C)c3ccc4c(C)n(C)nc4c3)n2)cc1S(N)(=O)=O.Cl,152 ± 5.7
23,NC(=O)N1CCC(CC(=O)N2CCC(C3c4ncc(Br)cc4CCc4cc(Cl)cc(Br)c43)CC2)CC1 (centres undefined) [Lonafarnib],126 ± 12
24,CC(C)OC(=O)OCOP(=O)(COC(C)Cn1cnc2c(N)ncnc21)OCOC(=O)OC(C)C.O=C(O)C=CC(=O)O (centres undefined) [Tenofovir Disoproxil Fumarate],118 ± 28
25,"CC1(C)SC2C(NC(=O)C(C(=O)[O-])c3ccccc3)C(=O)N2C1C(=O)[O-].[Na+].[Na+] (centres undefined) [Carbenicillin, Disodium Salt]",110 ± 17
26,CC1C(=O)OC2CC34C5CC(C(C)(C)C)C36C(OC(=O)C6O)OC4(C(=O)O5)C21O (centres undefined) [Ginkgolide A],101 ± 12
27,CNS(=O)(=O)Cc1ccc2[nH]cc(CCN(C)C)c2c1 [Sumatriptan],95.6 ± 19
28,Nc1nc(=O)c2c([nH]1)NCC(CNc1ccc(C(=O)NC(CCC(=O)[O-])C(=O)[O-])cc1)N2C=O.O.O.O.O.O.[Ca+2] (centres undefined) [Leucovorin Calcium],67.9 ± 22
29,NC(=O)C(CCC(F)(F)F)N(Cc1ccc(-c2ncon2)cc1F)S(=O)(=O)c1ccc(Cl)cc1 (centres undefined),107.6 ± 0.73
